Assay outcomes deposited in PubChem by Broad Institute.
T cruzi growth = T. cruzi proliferation inhibition | T. cruzi beta-gal in NIH3T3, GalScreen luminescence, 90 h | inhibition, % at 8.34 µM | hit rate 5.9% among 77,000 | AID 624255;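 active = mean inhibition above about 93%, with at least 55% of replicates each passing it, limit read from the data, passing the limit was not always enough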
C diff growth = inhibitors of Clostridium difficile growth; Clostridium difficile clinical isolate growth, OD600, 24 h; stronger effect = lower value; growth activity, negative = inhibition, % at 16 µg/mL (by protocol); hit rate 0.25% among 86,000;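 active = mean growth activity at or below -80% and every replicate also at or below -80%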
Pf Dd2 growth = blocks growth of Plasmodium falciparum Dd2 parasites; AID 1159554; activity change, % at 10 µM; P. falciparum Dd2 growth, SYBR Green, 72 h; stronger effect = lower value; hit rate 2.3% among 94,000; in the data active = activity change below about -80%
Numbers stand for hits; . = inactive; / = not tested or not shown. Only some compounds are listed: those with a hit (about 6.8% of all), similar ones and a draw of the others.

SMILES | T cruzi growth | C diff growth | Pf Dd2 growth
CCC(=O)N1CC2(CCN(C(=O)Nc3ccccc3F)CC2)c2c([nH]c3cc(OC)ccc23)[C@H]1CO | / | . | -90
COc1cccc(-c2ccc([C@@H]3[C@@H](CO)N4C(=O)CN(C(=O)NC(C)C)C[C@H]34)cc2)c1 | / | . | .
C[C@H](CO)N1C[C@H](C)[C@H](CN(C)S(=O)(=O)c2ccccc2)Oc2ncc(C#Cc3ccccc3)cc2C1=O | . | . | .
CN(C)c1ccc2c(c1)[C@@H]1C[C@@H](CC(=O)NCc3ccc(Oc4ccccc4)cc3)O[C@H](CO)[C@@H]1O2 | . | . | .
CCCNC(=O)N1CC2(CN(C(=O)C3CCC3)C2)c2c([nH]c3cc(OC)ccc23)[C@@H]1CO | / | . | -84
COc1ccccc1C#Cc1ccc([C@H]2[C@H]3CN(C(=O)C4CCC4)CCCCN3[C@H]2CO)cc1 | . | . | .
CCS(=O)(=O)N1CC2(C1)CN(S(=O)(=O)c1ccc(C)cc1)[C@H](CO)c1[nH]c3cc(OC)ccc3c12 | / | . | .
COc1ccc2c3c([nH]c2c1)[C@H](CO)N(Cc1ccccc1F)CC31CN(C(=O)C2CCC2)C1 | / | . | -93
CCCNC(=O)C[C@H]1C[C@@H]2c3cc(NC(=O)CN(C)C)ccc3O[C@@H]2[C@H](CO)O1 | . | . | .
O=S(=O)(c1ccccc1)N1C[C@@H]2N[C@H](C1)C2c1ccc(-c2cccnc2)cc1 (stereo not given in full) | / | . | .
COc1ccc2c3c([nH]c2c1)[C@H](CO)N(C(=O)C1CCCCC1)CC31CCN(Cc2nccs2)CC1 | / | . | -88
C[C@H]1CCCCO[C@@H](CN(C)Cc2ccc3c(c2)OCO3)[C@@H](C)CN([C@@H](C)CO)C(=O)c2cc(N(C)C)ccc2O1 | . | . | .
O=C(Nc1ccc2c(c1)[C@@H]1C[C@H](CC(=O)N3CCOCC3)O[C@H](CO)[C@@H]1O2)NC1CCCCC1 | . | / | .
C[C@H](CO)N1C[C@H](C)[C@H](CN(C)C(=O)Nc2ccc(C(F)(F)F)cc2)Oc2ccc(NC(=O)Nc3cccc4ccccc34)cc2C1=O | . | . | -83.5
COc1ccc(C#Cc2ccc3c(c2)O[C@@H](CN(C)C)[C@H](C)CN([C@H](C)CO)S3(=O)=O)cc1 | . | . | .
C[C@@H]1CN([C@@H](C)CO)C(=O)Cc2cc(NC(=O)Nc3ccc(F)cc3)ccc2O[C@H]1CN(C)Cc1ccccc1 | . | . | -85
COc1ccccc1-c1ccc2c(c1)O[C@H](CN(C)C(=O)Nc1cccc(F)c1)[C@@H](C)CN([C@H](C)CO)S2(=O)=O | . | . | .
Cc1noc(C)c1NC(=O)N(C)C[C@@H]1OCCCC[C@@H](C)Oc2ccc(NS(=O)(=O)c3c(C)noc3C)cc2C(=O)N([C@@H](C)CO)C[C@H]1C | . | . | .
COc1ccc2c3c([nH]c2c1)[C@H](CO)N(C(=O)Nc1ccc(F)cc1)CC31CCN(S(=O)(=O)c2ccccc2)CC1 | / | . | -87.6
C[C@H](CO)N1C[C@H](C)[C@H](CN(C)S(=O)(=O)c2cn(C)cn2)Oc2ccc(NC(=O)Nc3cccc4ccccc34)cc2C1=O | . | / | .
CCCC(=O)N1CCC2(CC1)CN(Cc1ccncc1)[C@@H](CO)c1[nH]c3cc(OC)ccc3c12 | / | . | -91.2
CO[C@H]1CC[C@H]2CCN(C)C(=O)[C@@H](C)[C@@H](OC)CN(C)C(=O)c3cc(C#N)ccc3OC[C@@H]1O2 | . | / | .
COc1ccc(NC(=O)N(C)C[C@H]2OCCCC[C@H](C)Oc3ccc(NC(=O)NC(C)C)cc3C(=O)N([C@@H](C)CO)C[C@@H]2C)cc1 | . | . | .
O=C(Nc1ccc(Cl)cc1)N1[C@@H]2CNC[C@H]1C2c1ccc(/C=C/c2ccccc2)cc1 (stereo not given in full) | / | -97.6 | .
CN(C)C(=O)c1ccc(-c2ccc([C@@H]3[C@H](CO)N4C(=O)CN(C(=O)C5CCCC5)C[C@@H]34)cc2)cc1 | / | . | .
SMILES | T cruzi growth | C diff growth | Pf Dd2 growth
C[C@@H]1CCCCO[C@H](CN(C)Cc2ccccc2)[C@@H](C)CN([C@@H](C)CO)C(=O)c2cc(NC(=O)c3ccccc3)ccc2O1 | . | . | .
O=C(C[C@H]1CC[C@@H]2[C@H](COC[C@@H](O)CN2S(=O)(=O)c2ccc(Oc3ccccc3)cc2)O1)Nc1ccccc1 | / | . | .
O=C(C1CCCC1)N1CCCCN2[C@H](C1)[C@@H](c1ccc(C#CC3(O)CCCC3)cc1)[C@@H]2CO | . | . | .
CCCC(=O)N1CC2(C1)CN(S(=O)(=O)c1ccc(C)cc1)[C@@H](CO)c1[nH]c3cc(OC)ccc3c12 | / | . | -87.4
O=C(Nc1ccc(F)cc1)N1C[C@@H]2[C@H](c3ccccc31)[C@@H](CO)N2C(=O)Cc1cccnc1 | . | . | .
C[C@@H]1CN([C@H](C)CO)C(=O)c2cc(C#CC3CCCCC3)cnc2O[C@H]1CN(C)C(=O)Nc1ccccc1 | / | . | .
C[C@@H]1CCCCO[C@H](CN(C)Cc2ccc(Cl)c(Cl)c2)[C@@H](C)CN([C@@H](C)CO)C(=O)c2cc(NC(=O)C3CCCCC3)ccc2O1 | . | . | -91.3
COc1ccccc1-c1ccc2c(c1)[C@H]1[C@H](CCN1S(=O)(=O)c1ccccc1F)[C@H](CO)N2 | . | . | .
O=C(c1cnccn1)N1CC2(C1)[C@H](c1ccccc1)[C@@H](CO)N2C(=O)c1ccccc1 | / | . | .
COCC(=O)NC[C@@H]1[C@H](c2ccccc2)[C@H](CO)N1C(C)=O | . | . | .
CCCNC(=O)[C@@H]1[C@@H](CO)[C@@H]2Cn3c(ccc(-c4ccccc4F)c3=O)[C@@H]2N1C(=O)C1CCC1 | / | . | .
COc1ccc(CN(C)C[C@@H]2OCCCC[C@H](C)Oc3ccc(NS(=O)(=O)c4ccccc4)cc3C(=O)N([C@H](C)CO)C[C@@H]2C)cc1 | . | . | .
COc1ccc2c3c([nH]c2c1)[C@H](CO)N(S(C)(=O)=O)CC31CCN(C(=O)Nc2ccccc2)CC1 | / | . | -83
COc1ccc(NC(=O)N(C)C[C@@H]2OCc3cn(nn3)CCCC(=O)N([C@H](C)CO)C[C@@H]2C)cc1 | . | . | .
O=C(Nc1ccccc1)N[C@H]1CC[C@H](CCNS(=O)(=O)c2cccc(F)c2)O[C@@H]1CO | . | . | .
C[C@@H]1CN([C@H](C)CO)C(=O)c2cc(NC(=O)c3ccncc3)ccc2O[C@@H](C)CCCCO[C@H]1CN(C)Cc1ccc(Cl)c(Cl)c1 | / | . | -86.2
CN1C(=O)c2cc(NC(=O)c3cccs3)ccc2OC[C@@H]2O[C@@H](CC(=O)NCCN3CCCCC3)CC[C@@H]21 | . | . | .
O=C(Nc1ccc(Cl)cc1)N[C@H]1CC[C@@H](CCNC(=O)c2ccccc2F)O[C@H]1CO | . | . | .
COc1ccc(S(=O)(=O)N2C[C@@H](O)COC[C@H]3O[C@H](CC(=O)N[C@@H]4CCN(Cc5ccccc5)C4)CC[C@@H]32)cc1 | . | . | /
COc1ccc2c3c(n(C)c2c1)[C@@H](CO)NCC31CN(C(=O)c2cccc(F)c2)C1 | / | . | -82
